Data on 40 compounds can be found in ChEMBL document CHEMBL3988442, “University of Dundee, Small-Polar-MMV Screening Library” (2021).

The assay addresses AMP-activated protein kinase, AMPK (Homo sapiens) (UniProt P54646+O43741+P54619+Q9UGJ0+Q9Y478+Q13131+Q9UGI9). In words: AMP-dependent Kinase enzyme assay. An in vitro enzyme assay that detects ADP turnover that is directly proportional to AMPK activity. This uses naive AMPK that is activated during the assay with MK-8722. Set-up: scale not given: direction of the effect not stated beside the values. In kind it is functional. Conditions: 30 µM.
Take `CCOCCNCc1cc(O)c2cc(C)ccc2n1`: the Percent Effect is -3.23%.
`Cc1cc(C)n(CCCN(C)c2cc(N(C)C)ncn2)n1`: the Percent Effect was 0.376%.
Consider `c1ncc(-c2cn(CCSc3cnn[nH]3)nn2)cn1`, for which the Percent Effect is -3.28%.
For `CC(C)c1nc(CN2CCN(C(=O)OC(C)(C)C)C(C)C2)no1` (stereo not given), the Percent Effect was found to be 1.33%.
Regarding `CSCCC(=O)N1CCN(CC(C)O)CC1` (stereo not given), the Percent Effect was -1.95%.
To `Cc1[nH]c2c(C)ccc(C)c2c1CC(=O)NC1CCCNC1=O` (stereo not given) belongs 6.1%; to `Cc1cc(CNC(=O)NCCC(=O)N2CCCc3ccccc32)no1`, -5.1%; to `CN(Cc1ccc2c(c1)OCCO2)c1ncc(S(N)(=O)=O)s1`, -1.85%.
`CCC(=O)NCCc1cc2nc(-c3ccncc3)ccn2n1`: the Percent Effect worked out at 18.1%.
To `CN(C)Cc1cn(-c2ccccc2C(=O)NCC2CCCCN2C)cn1` (stereo not given) belongs -15.9%.
On to `CCC[C@H]1CN(Cc2cc(C#N)n(C)c2C)C[C@@H]1N(C)C`, for which the Percent Effect stood at 2.21%.
For the compound `NC(=O)CC1CCCN(c2cncc(OCc3ccccc3)n2)C1` (stereo not given), the Percent Effect was determined as 20.7%.
The figure for `Cc1cc(C)cc(-n2ncc3c2CCCC3N)c1` (stereo not given) is 15.1%.
The figure for `Cc1ccc(S(=O)(=O)N(CC2CCOC2)C2CC2)cc1N(C)C` (stereo not given) is -15%; for `O=C(NCc1ccc(OCC2CC2)nc1)C1COc2ccccc2O1` (stereo not given) it is -1.03%; for `O=C(NC1CCN(c2ccccc2OC(F)F)C1)c1cccnc1` (stereo not given) it is -0.669%.
On to `CN1CC2(CCCN(CCOCc3ccccc3)C2)OC1=O` (stereo not given), for which the Percent Effect is -1.54%.
As to `O=C(NC1CCCC1)N1C[C@H]2CN(c3ccccn3)C[C@@]2(C(=O)O)C1`, the Percent Effect was determined as 3.09%.
Consider `CCc1nc(C)c(CC(=O)N2CCC3(CC2)OCCCC3O)c(=O)[nH]1` (stereo not given), for which the Percent Effect worked out at 2.99%.
Regarding `COc1ccc(CNC(C)c2cnn(C)c2)cc1OC1CCCC1` (stereo not given), the Percent Effect is 8.55%.
For `CN(Cc1ccccc1)c1cnn(CC2CCCCO2)c(=O)c1` (stereo not given), the Percent Effect was found to be 7.07%.
`COCC(NC(=O)c1cc(NC(C)=O)ccc1Cl)c1ccnn1C` (stereo not given): the Percent Effect was -8.6%.
To `Cc1nc2c(c(=O)[nH]1)CN(C(=O)CC[C@@H]1CCCN3CCCC[C@H]13)C2` belongs 16.1%; to `CC(C)c1noc(C(C)N2CCN(Cc3nc4ccccc4[nH]3)CC2)n1` (stereo not given), -0.358%.
Take `CC(C)O[C@H]1CN(C(=O)CCN2CCCCO2)C[C@@H]1O`: the Percent Effect was -7.14%.
The figure for `CC(C)c1ccc(/C=C/CC(=O)NC2CCN(C(N)=O)C2)cc1` (stereo not given) is 1.32%; for `COCCC(=O)N1CCCC(CCc2ccc(F)c(F)c2)C1` (stereo not given) it is 8.62%; for `COc1cccnc1NC(=O)COC1CCCC1` it is 8.7%.
To `CCOc1cccc(CN(Cc2cnn(C)c2)CC(C)C)c1O` belongs -9.84%; to `CC1(c2ncc(CN(CC(=O)O)Cc3ccccc3)cn2)CCCCO1` (stereo not given), 12.9%; to `O=C(NCC1CCOC1)c1cc(-c2ccccc2Cl)[nH]n1` (stereo not given), 2.35%.
In the case of `CN(CCc1ccncc1)c1cnn(C)c(=O)c1Br`, the Percent Effect is -1.01%.
With `Cc1ccccc1CN1CCCC1c1cccc(Nc2nccs2)n1` (stereo not given), the Percent Effect is 16.4%.
As for `Cc1cc(C)n(C2CN(c3nc(N)nc4c3CCCC4)C2)n1`, the Percent Effect is -1.57%.
Turning to `COc1cccc(CN(C)Cc2nc3cc(C)ccc3[nH]2)c1O`, the Percent Effect turned out to be 5.48%.
In the case of `CCCn1ccnc1-c1cccc(NC2CCOC2)c1` (stereo not given), the Percent Effect is 1.21%.
To `CN(C(=O)c1ccncc1)c1nnc(C2CCOC2)s1` (stereo not given) belongs 12.1%; to `COc1ccccc1CCN(C)C(C)c1nc(-c2cccnc2)no1` (stereo not given), 1.66%.
The figure for `CC(C)(C)C(=O)N1CCC(c2cnc(-c3cn[nH]c3)cn2)CC1` is 1.14%.
For `CCc1nc(CCNc2ncccc2S(N)(=O)=O)sc1C`, the Percent Effect is -3.81%.
